Reference: PubChem BioAssay (NCATS)
Results filed as inconclusive are left out. A call without a number means that no potency is given here. Some structures have more than one record in an assay (separate samples or runs), and their calls can disagree. Calls of active or inactive are those of the source. Calls follow the shape of the dose curve; as a rule, active = well fitted activation curve with a large enough effect in the main read-out, with a control signal flat (not every such curve was filed as active); inconclusive = small, poorly fitted or top-dose-only effect, or effect the other way, or a change in a side signal; inactive = flat fitted curve, though single readings scatter. Residues, ends and D or L forms follow the SMILES beside them. *: point of attachment. Cbz = O=C(OCc1ccccc1)*
Potency is read from the fitted curve at half-maximal effect.

What follows are molecules tested against 3',5'-cyclic-AMP phosphodiesterase 4B (Homo sapiens) (UniProt Q07343) (assay: qHTS Assay for Inhibitors of PDE-IV (AID 607)). Details: HEK293 ACTOne CNG channel cells, membrane potential fluorescence; series mostly up to 22.9 µM.
3',5'-cyclic-AMP phosphodiesterase 4B (Homo sapiens), sequence (Q07343 whole entry, looked up): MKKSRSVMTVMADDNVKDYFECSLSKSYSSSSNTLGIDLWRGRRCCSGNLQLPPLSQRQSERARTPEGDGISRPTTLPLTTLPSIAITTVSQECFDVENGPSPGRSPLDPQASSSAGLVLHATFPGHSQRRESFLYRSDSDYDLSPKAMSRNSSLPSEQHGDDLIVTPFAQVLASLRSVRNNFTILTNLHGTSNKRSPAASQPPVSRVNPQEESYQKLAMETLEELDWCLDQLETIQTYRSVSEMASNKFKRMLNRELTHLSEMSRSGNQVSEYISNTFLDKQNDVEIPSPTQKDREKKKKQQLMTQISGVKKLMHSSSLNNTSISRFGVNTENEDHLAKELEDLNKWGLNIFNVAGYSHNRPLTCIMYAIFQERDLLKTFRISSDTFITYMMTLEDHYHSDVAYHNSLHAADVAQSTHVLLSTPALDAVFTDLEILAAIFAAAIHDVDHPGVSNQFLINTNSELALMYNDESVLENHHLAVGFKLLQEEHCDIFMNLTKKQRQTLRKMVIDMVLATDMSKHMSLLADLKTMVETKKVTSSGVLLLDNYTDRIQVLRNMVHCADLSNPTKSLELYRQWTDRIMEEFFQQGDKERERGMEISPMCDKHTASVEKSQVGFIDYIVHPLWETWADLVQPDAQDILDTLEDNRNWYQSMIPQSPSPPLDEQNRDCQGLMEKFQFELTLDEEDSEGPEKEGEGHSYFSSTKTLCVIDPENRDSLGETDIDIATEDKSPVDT
Method in brief: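 Live HEK293 cells with a modified cyclic nucleotide-gated (CNG) channel report intracellular cAMP via membrane-potential dye fluorescence (ex 535/em 590 nm). Endogenous PDE-IV was targeted. Compounds were tested at up to 22.9 uM final; RO 20-1724 100 uM served as control.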
N=C(N)c1ccc(OCCCCCOc2ccc(C(=N)N)cc2)cc1 (tested in a mixture with another compound) was tested, and the Potency was “inactive”. N#CC(C#N)=C(N)/C(C#N)=C/c1ccc(O)cc1 was tested, and the Potency was “inactive”. For N[C@H](C(=O)O)[C@H](O)C(=O)O, the Potency was “inactive”. For Cn1cc(C(=O)OCC2CCN(CCNS(C)(=O)=O)CC2)c2ccccc21, the Potency was “inactive”. For Cn1ccnc1, the Potency was “inactive”. O=c1[nH]ccc2c(O)cccc12 was tested, and the Potency was “inactive”. NC(=O)CNCCC(c1ccccc1)c1ccccc1 was tested, and the Potency was “inactive”. With C=C1C(=O)O[C@@H]2[C@H]3O[C@]3(C)CCC=C(C)CC[C@@H]12 the Potency was “inactive”. For COc1cc(/C=C(\C#N)C(=O)c2ccc(O)c(O)c2)cc(I)c1O, the Potency was “inactive”. With c1ccc2nc(C3=NCCN3)ccc2c1 the Potency was “inactive”. With CSC(=N)N the Potency was “inactive”. In the case of C[C@H](O)C(=O)C1=Nc2c(nc(N)[nH]c2=O)NC1, the Potency is reported as “inactive”. With O=c1oc(Cl)c(Cl)c2ccccc12 the Potency was “inactive”. For CC(C)[C@H](NC(=O)OCc1ccccc1)C(=O)N[C@H](C=O)Cc1ccccc1 (Cbz-Val-Phe-aldehyde), the Potency was “inactive”. O=c1[nH]c(=O)c2nc3ccccc3nc2[nH]1 was tested, and the Potency was “inactive”. In the case of CCCCCCN(CCCCCC)C(=O)Cc1c(-c2ccc(F)cc2)[nH]c2ccccc12, the Potency is reported as “inactive”. With O=C(O)Cc1c[nH]c2ccc(O)cc12 the Potency was “inactive”. With Nc1ccc(N2C(=O)c3ccccc3C2=O)c(Cl)c1 the Potency was “inactive”. For O=c1onc2cnc3ccccc3n12, the Potency was “inactive”. CCCn1c(=O)c2[nH]c(C3CCCC3)nc2n(CCC)c1=O was tested, and the Potency was 5.01 µM (active) and inactive. For Cc1cccc(C(=O)NCN2CCN(c3ccccc3C#N)CC2)c1, the Potency was “inactive”. For NC1(C(=O)O)CC1, the Potency was “inactive”. N=C(N)c1ccccc1 was tested, and the Potency was “inactive”. NCCCNCCCCNCCCN was tested, and the Potency was “inactive”. With NC(N)=[N+]1CCc2ccccc2C1 the Potency was “inactive”. In the case of CC(=O)NCCc1c[nH]c2ccc(O)cc12, the Potency is reported as “inactive”. With O=C(O)c1cc(=O)cc(C(=O)O)[nH]1 the Potency was “inactive”. In the case of CCN1C(=O)C=CC1=O, the Potency is reported as “inactive”. O=C1Nc2ccc(I)cc2/C1=C/c1cc(Br)c(O)c(Br)c1 was tested, and the Potency was “inactive”. CCCCCCCCCCCCCCSCC(=O)O was tested, and the Potency was “inactive”. With CC(=O)NNC(=O)N1Cc2ccccc2Oc2ccc(Cl)cc21 the Potency was “inactive”. COc1ccc2c(c1)c(CC(=O)O)c(C)n2Cc1ccc(Cl)cc1 was tested, and the Potency was “inactive”. In the case of Oc1ccc(Cn2cc[nH]c2=S)cc1, the Potency is reported as “inactive”. In the case of CC[N+](CC)(CC)CC(=O)Nc1c(C)cccc1C, the Potency is reported as “inactive”. For Nc1nc2[nH]c(=O)cnc2c(=O)[nH]1, the Potency was “inactive”. In the case of c1ccc(CN2CCC3(CCCc4ccccc43)CC2)cc1, the Potency is reported as “inactive”. For O=C(O)/C(=C/c1c(C(=O)O)[nH]c2cc(Cl)cc(Cl)c12)c1ccccc1, the Potency was “inactive”.
